Test systems include SK-MEL-2 melanoma; EKVX NSCLC; SN12C renal; UO-31 renal; TK-10 renal; ACHN renal; CAKI-1 renal; A498 renal; CCRF-CEM leukemia; MOLT-4 leukemia.
Common to all, as to assay: NCI-60 one-dose screen, 48 h (100 = growth as untreated, 0 = no growth, -100 = all killed)
What all share (conditions): 10 µM unless noted

About 83,000 compounds went through this panel and 20% of them were active in at least one assay; those are over-represented in the sample as a whole.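 Cell lines were cultured in 96-well plates, exposed to a single compound concentration, and assessed for percent growth 48 hours later.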 A number with no mark means an inactive call. Activity calls are given as the source filed them. The calls were made as follows: active = growth percent below 10; inactive = the rest.

In the case of `O=C(CCl)Nc1ccc2c(Nc3cc(O)ccc3Cl)ncnc2c1`, the growth in the experiment on SK-MEL-2 melanoma is -76.5% (active); with EKVX NSCLC it was -53.8% (active); with SN12C renal it was -83.4% (active); in the experiment on UO-31 renal, -92.9% (active); in the experiment with TK-10 renal it was -66.9% (active); in the experiment with ACHN renal, -98.3% (active). Besides, the growth in the experiment with CAKI-1 renal was -86.1% (active); in the experiment with A498 renal, 56.2%; in the experiment with CCRF-CEM leukemia it was -5.44% (active); in the experiment with MOLT-4 leukemia, -24.4% (active).

As for `COc1cc(C2=NN(C(C)=O)C(c3ccc(N(C)C)cc3)C2)cc(OC)c1OC` (stereo not given), the growth with SK-MEL-2 melanoma was 90%; in the experiment on EKVX NSCLC it was 94.7%; in the experiment with SN12C renal, 86.4%; in the experiment with UO-31 renal, 79.6%; with TK-10 renal, 109%; with ACHN renal, 91.8%. Also, the growth with CAKI-1 renal was 15.3%; in the experiment on A498 renal it was 76%; in the experiment with CCRF-CEM leukemia, 14.6%; in the experiment on MOLT-4 leukemia, 80.8%.

Consider `CC1=NN(c2ccc(Cl)cc2)CC1(C)N=O` (stereo not given), for which the growth with SK-MEL-2 melanoma was 105%; in the experiment on EKVX NSCLC it was 70.1%; in the experiment on SN12C renal, 88.4%; in the experiment on UO-31 renal, 32.8%; in the experiment with TK-10 renal it was 105%; in the experiment on ACHN renal it was 15.2%. Also, the growth is 60.4% with CAKI-1 renal, 101% in the experiment on A498 renal, 34% in the experiment on CCRF-CEM leukemia and 44.6% in the experiment on MOLT-4 leukemia.

Take `Cn1cc(-c2csc(-c3cn(C)c4ccc(Br)cc34)n2)c2cnccc21`: the growth was 47.7% in the experiment on SK-MEL-2 melanoma; -79.1% (active) in the experiment with EKVX NSCLC; -91.5% (active) in the experiment with SN12C renal; -89.9% (active) in the experiment on UO-31 renal; -75.7% (active) in the experiment with TK-10 renal; -99.5% (active) in the experiment with ACHN renal. Also, the growth in the experiment with CAKI-1 renal is -82.2% (active); in the experiment with A498 renal, 68.7%; in the experiment with CCRF-CEM leukemia it was -38.1% (active); in the experiment with MOLT-4 leukemia, -58.9% (active).

Turning to `C=C1C(=O)O[C@H]2[C@H]1CC/C(CNC(=O)c1cc3ccccc3[nH]1)=C\CC[C@@]1(C)O[C@@H]21`, the growth is -60.8% (active) with SK-MEL-2 melanoma; 14% in the experiment with EKVX NSCLC; -43.3% (active) in the experiment with SN12C renal; -73.5% (active) in the experiment with UO-31 renal; -89.9% (active) with TK-10 renal; -77.6% (active) in the experiment on ACHN renal. Besides, the growth is -60.4% (active) in the experiment on CAKI-1 renal, -63.4% (active) with A498 renal, -35.7% (active) with CCRF-CEM leukemia and -35.5% (active) with MOLT-4 leukemia.

Regarding `Nc1c(C(=O)Nc2cccc3ncccc23)sc2nc3c(cc12)C(=O)CCC3`, the growth is 36.3% in the experiment on SK-MEL-2 melanoma; 58.6% in the experiment with EKVX NSCLC; 60.8% in the experiment on SN12C renal; 58.3% in the experiment on UO-31 renal; 76.8% in the experiment with TK-10 renal; 52% with ACHN renal. The growth is 58.8% in the experiment on CAKI-1 renal, 4.53% (active) in the experiment with A498 renal, 30.5% in the experiment on CCRF-CEM leukemia and 66.6% in the experiment with MOLT-4 leukemia.

Consider `N=c1c2c(=N)n3c(nc2nc2n1-c1ccccc1Sc1ccccc1-2)sc1cc(Cl)ccc13`, for which the growth in the experiment on SK-MEL-2 melanoma was -2.45% (active); with EKVX NSCLC it was 13.8%; with SN12C renal, 25%; in the experiment on UO-31 renal, 7.88% (active); with TK-10 renal, 33.6%; in the experiment on ACHN renal, 18.2%. The growth in the experiment on CAKI-1 renal was 8.56% (active); with A498 renal, 0.653% (active); in the experiment on CCRF-CEM leukemia it was 37.7%; in the experiment on MOLT-4 leukemia it was 48.4%.

For the compound `CCCCCCCC/C=C\CCCCCCCCOc1ccc(CC(=O)NCC[N+](C)(C)C)cc1`, the growth was 101% in the experiment with SK-MEL-2 melanoma; 87.8% in the experiment with EKVX NSCLC; 50% in the experiment on SN12C renal; 92.8% in the experiment on UO-31 renal; 24.6% in the experiment with TK-10 renal; 60.8% in the experiment with ACHN renal. For the same compound, the growth was 44.6% in the experiment on CAKI-1 renal, 68.9% in the experiment with A498 renal, 54.6% in the experiment on CCRF-CEM leukemia and 75.1% in the experiment with MOLT-4 leukemia.

For the compound `CC[C@H](CC[C@@H](C)[C@H]1CC[C@H]2[C@@H]3CC[C@@H]4CC(=O)/C(=C\c5ccncc5)C[C@]4(C)[C@H]3CC[C@]12C)C(C)C`, the growth with SK-MEL-2 melanoma is 105%; in the experiment with EKVX NSCLC, 99.6%; in the experiment with SN12C renal, 102%; in the experiment on UO-31 renal it was 90.4%; in the experiment on TK-10 renal, 107%; in the experiment with ACHN renal, 111%. Also, the growth with CAKI-1 renal is 93.8%; in the experiment with A498 renal, 83%; in the experiment on CCRF-CEM leukemia, 107%; in the experiment with MOLT-4 leukemia, 104%.

On to `Clc1nn2c(Cn3cnc4c(NCc5ccccc5)ncnc43)nnc2c2ccccc12`, for which the growth in the experiment with SK-MEL-2 melanoma is -5.44% (active); in the experiment with EKVX NSCLC, 52%; in the experiment with SN12C renal, 32%; in the experiment on UO-31 renal it was 21.7%; in the experiment on TK-10 renal it was 40.5%; with ACHN renal, 16.8%. Moreover, the growth was 3.56% (active) in the experiment with CAKI-1 renal, 22.5% with A498 renal, 39% in the experiment on CCRF-CEM leukemia and 26.5% in the experiment with MOLT-4 leukemia.

Regarding `O=C(CN1C(=O)/C(=C/c2ccco2)SC1=S)NCCc1c[nH]c2ccc(F)cc12`, the growth in the experiment with SK-MEL-2 melanoma is 119%; with EKVX NSCLC, 98.3%; with SN12C renal it was 97.6%; in the experiment on UO-31 renal it was 70.8%; in the experiment on TK-10 renal it was 105%; in the experiment with ACHN renal, 101%. The growth was 81.8% in the experiment with CAKI-1 renal, 94.5% in the experiment with A498 renal, 97.1% with CCRF-CEM leukemia and 97.7% in the experiment with MOLT-4 leukemia.

On to `COc1ncc2cc1NS(=O)(=O)c1cccc(c1)C(=O)NCC1=CC=C(S1)c1ncnc3c1SC2=C3C`, for which the growth in the experiment on SK-MEL-2 melanoma is -33.2% (active); in the experiment on EKVX NSCLC it was -15.6% (active); in the experiment on SN12C renal, 5.73% (active); with UO-31 renal it was -12.9% (active); in the experiment on TK-10 renal, -6.51% (active); in the experiment on ACHN renal, -13.7% (active). In addition, the growth was -26.1% (active) in the experiment on CAKI-1 renal, -67.2% (active) in the experiment on A498 renal, -0.78% (active) with CCRF-CEM leukemia and -20.2% (active) in the experiment on MOLT-4 leukemia.
